From PubChem BioAssay (NCI)
The panel holds about 79,000 compounds, 15% with a hit somewhere; the sample as a whole holds those more often. The source made the active and inactive calls. No stated cut-off is given here; in the data, active means growth inhibition above about 70%; inactive means the rest.

Assay: NCI Yeast Anticancer Drug Screen. Data for the bub3 strain (AID 167)
Conditions: S. cerevisiae bub3 mutant strain, at 50.0 µM, hits give high values
In short: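 Part of a panel of yeast mutants defective in DNA damage repair or cell cycle regulation. Each strain is grown with compound, and inhibition is calculated relative to solvent-treated cultures.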

Row | SMILES | growth inhibition
1 | Cc1ccc2c(c1)CC1(C2)Cc2ccc(C)cc2C1=O (stereo not given) | 64.8% (inactive)
2 | NC1=CC(=O)c2ccccc2C1=O | 93.8% (active)
3 | CCCCC(CC(=O)O)c1ccc(Cl)cc1 (stereo not given) | 54.6% (inactive)
4 | OCCOCCO[P+]1(OCCOCCO)n2c3ccc2C(c2ccccc2)=C2C=CC(=N2)C(c2ccccc2)=c2ccc(n21)=C(c1ccccc1)C1=NC(=C3c2ccccc2)C=C1 | 89% (active)
5 | Clc1ccc2[nH]c(-c3ccccc3)c(-c3ccccn3)c2c1 | 96.7% (active)
6 | COc1cc(NS(C)(=O)=O)ccc1Nc1c2ccccc2nc2ccccc12 | 11.1% (inactive)
7 | COC1/C=C/OC2(C)Oc3c(C)c(O)c4c(c3C2=O)C(=O)C=C(NC(=O)/C(C)=C\C=C\C(C)C(OC=O)C(C)C(O)C(C)C(OC(C)=O)C1C)C4=O (stereo not given) | 49.6% (inactive)
8 | COc1ccc(CN(C)c2c(C)ccc3ccccc23)cc1 | 79.6% (active)
9 | CCOC(=O)c1c(-c2ccccc2)csc1NC(=O)CBr | 94.2% (active)
10 | Nc1nc2nc(I)[nH]c2c(=O)[nH]1 | 31.6% (inactive)
11 | CC(CN(CC(=O)O)CC(=O)O)N(CC(=O)O)CC(=O)O.[Cl][Pd][Cl] (stereo not given) | 86.4% (active)
12 | COC(=O)c1nc(=S)[nH]c(C(=O)OC)c1C(=O)c1ccc2ccccc2c1 | 71.1% (active)
13 | O=C(Nc1ccccc1)OCCc1ccc(Br)cc1 | 6.1% (inactive)
14 | O=C(CCN1CCCCC1)/C(=C\c1ccc(Cl)cc1)c1ccccc1 | 99% (active)
15 | FC(F)(F)c1nc(S)cc(=S)[nH]1 | 58.3% (inactive)
16 | CCCCC(=O)N/N=C/c1ccc([N+](=O)[O-])s1 | 95.7% (active)
17 | CSC(=S)N/N=C(\C)c1nccnc1C | 99% (active)
18 | CC(=O)Oc1cc2c(cc1OC(C)=O)OCC(c1ccccc1)C2 (stereo not given) | 94.8% (active)
19 | O=Cc1ccc(O)c2ccccc12 | 48% (inactive)
20 | CC(=O)N(C1=C(Cl)C(=O)c2ccccc2C1=O)c1ccc(Cl)cc1 | 79.8% (active)

Row | SMILES | growth inhibition
21 | Cn1c2c(c3ccccc31)CCN1C[C@@H]3CCCC[C@H]3C[C@@H]21 | 62.5% (inactive)
22 | CCOc1ncc(Cl)c(OCC)n1 | -12.7% (inactive)
23 | C=C1C(=O)OC2C1CC1OC2C(C)CCC/C(C)=C\CCC1(C)O (stereo not given) | 92.4% (active)
24 | CCCCN(CCCC)CCC(O)(c1ccc(OC)c2ccccc12)C(O)(CCN(CCCC)CCCC)c1ccc(OC)c2ccccc12 (stereo not given) | 99.2% (active)
25 | CS/C(N)=N/NC(=O)CCC(=O)Nc1cc(Cl)c(Cl)cc1Cl | -0.85% (inactive)
26 | COc1ccc(OC)c(N=Nc2c(C)[nH]n(C(N)=S)c2=O)c1 | 42.1% (inactive)
27 | O=C(CC(=O)c1ccccc1)CC1(O)CCCCC1 | 96% (active)
28 | Nc1ccc2ccccc2c1Cc1c(O)ccc2ccccc12 | 88.8% (active)
29 | CC[n+]1c(/C=C/c2cc(C(=O)OC)n3c2sc2ccccc23)sc2ccccc21 | 98.6% (active)
30 | O=CNc1ccc2c(c1)Cc1cc(NC=O)ccc1-2 | 7.8% (inactive)
31 | O=C1CC(c2ccccc2)C(=O)N2C(=O)CC(c3ccccc3)C(=O)N12 (stereo not given) | 71.5% (active)
32 | CN1CCN(CCOC(=O)N2c3ccccc3Sc3ccccc32)CC1 | 15.6% (inactive)
33 | COc1nc(Nc2ccc(/C=C/c3ccc(Nc4nc(OC)nc(N(CCO)CCO)n4)cc3S(=O)(=O)O)c(S(=O)(=O)O)c2)nc(N(CCO)CCO)n1 | 3.2% (inactive)
34 | NNC(=O)NN=C(c1ccccc1)c1ccccc1 | 3.95% (inactive)
35 | CCOC(=O)C(Br)C(Br)c1cccc([N+](=O)[O-])c1 (stereo not given) | 99.5% (active)
36 | CCCCCCC(O)C(CO)CCCCC (stereo not given) | 98.2% (active)
37 | Oc1c(Br)c(Br)c(O)c(Br)c1Br | 97.8% (active)
38 | CC(=O)n1nc2c(c1CC(C)C)C(=O)C(Nc1ccccc1)=CC2=O | 23.2% (inactive)
39 | CC(C)(CCBr)[N+](=O)[O-] | 5.85% (inactive)
40 | Nc1ccccc1SCc1csc(-c2ccc(Cl)cc2)n1 | 97.1% (active)

Assay: NCI Yeast Anticancer Drug Screen. Data for the mlh1 rad18 strain (AID 175)
Conditions: S. cerevisiae mlh1 rad18 strain growth inhibition; at 5.0 µM (retest, dose inferred, filed as 0.5); hits give high values
In short: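 Compound-treated yeast growth, normalised to vehicle controls. Strain bears defined DNA repair mutations.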

Row | SMILES | growth inhibition
41 | Cc1ccc2c(c1)CC1(C2)Cc2ccc(C)cc2C1=O (stereo not given) | 5% (inactive)
42 | NC1=CC(=O)c2ccccc2C1=O | 31% (inactive)
43 | CCCCC(CC(=O)O)c1ccc(Cl)cc1 (stereo not given) | -133% (inactive)
44 | OCCOCCO[P+]1(OCCOCCO)n2c3ccc2C(c2ccccc2)=C2C=CC(=N2)C(c2ccccc2)=c2ccc(n21)=C(c1ccccc1)C1=NC(=C3c2ccccc2)C=C1 | 97% (active)
45 | Clc1ccc2[nH]c(-c3ccccc3)c(-c3ccccn3)c2c1 | 96% (active)
46 | COc1cc(NS(C)(=O)=O)ccc1Nc1c2ccccc2nc2ccccc12 | 9% (inactive)
47 | COC1/C=C/OC2(C)Oc3c(C)c(O)c4c(c3C2=O)C(=O)C=C(NC(=O)/C(C)=C\C=C\C(C)C(OC=O)C(C)C(O)C(C)C(OC(C)=O)C1C)C4=O (stereo not given) | 11% (inactive)
48 | COc1ccc(CN(C)c2c(C)ccc3ccccc23)cc1 | 3% (inactive)
49 | CCOC(=O)c1c(-c2ccccc2)csc1NC(=O)CBr | 49% (inactive)
50 | Nc1nc2nc(I)[nH]c2c(=O)[nH]1 | -9% (inactive)
51 | CC(CN(CC(=O)O)CC(=O)O)N(CC(=O)O)CC(=O)O.[Cl][Pd][Cl] (stereo not given) | 30% (inactive)
52 | COC(=O)c1nc(=S)[nH]c(C(=O)OC)c1C(=O)c1ccc2ccccc2c1 | 16% (inactive)
53 | O=C(Nc1ccccc1)OCCc1ccc(Br)cc1 | -5% (inactive)
54 | O=C(CCN1CCCCC1)/C(=C\c1ccc(Cl)cc1)c1ccccc1 | 16% (inactive)
55 | FC(F)(F)c1nc(S)cc(=S)[nH]1 | -4% (inactive)
56 | CCCCC(=O)N/N=C/c1ccc([N+](=O)[O-])s1 | 7% (inactive)
57 | CSC(=S)N/N=C(\C)c1nccnc1C | 5% (inactive)
58 | CC(=O)Oc1cc2c(cc1OC(C)=O)OCC(c1ccccc1)C2 (stereo not given) | -10% (inactive)
59 | O=Cc1ccc(O)c2ccccc12 | -5% (inactive)
60 | CC(=O)N(C1=C(Cl)C(=O)c2ccccc2C1=O)c1ccc(Cl)cc1 | 99% (active)

Row | SMILES | growth inhibition
61 | Cn1c2c(c3ccccc31)CCN1C[C@@H]3CCCC[C@H]3C[C@@H]21 | 0% (inactive)
62 | CCOc1ncc(Cl)c(OCC)n1 | 2% (inactive)
63 | C=C1C(=O)OC2C1CC1OC2C(C)CCC/C(C)=C\CCC1(C)O (stereo not given) | 1% (inactive)
64 | CCCCN(CCCC)CCC(O)(c1ccc(OC)c2ccccc12)C(O)(CCN(CCCC)CCCC)c1ccc(OC)c2ccccc12 (stereo not given) | 52% (inactive)
65 | CS/C(N)=N/NC(=O)CCC(=O)Nc1cc(Cl)c(Cl)cc1Cl | 5% (inactive)
66 | COc1ccc(OC)c(N=Nc2c(C)[nH]n(C(N)=S)c2=O)c1 | 11% (inactive)
67 | O=C(CC(=O)c1ccccc1)CC1(O)CCCCC1 | 6% (inactive)
68 | Nc1ccc2ccccc2c1Cc1c(O)ccc2ccccc12 | 6% (inactive)
69 | CC[n+]1c(/C=C/c2cc(C(=O)OC)n3c2sc2ccccc23)sc2ccccc21 | 61% (inactive)
70 | O=CNc1ccc2c(c1)Cc1cc(NC=O)ccc1-2 | 14% (inactive)
71 | O=C1CC(c2ccccc2)C(=O)N2C(=O)CC(c3ccccc3)C(=O)N12 (stereo not given) | 2% (inactive)
72 | CN1CCN(CCOC(=O)N2c3ccccc3Sc3ccccc32)CC1 | -4% (inactive)
73 | COc1nc(Nc2ccc(/C=C/c3ccc(Nc4nc(OC)nc(N(CCO)CCO)n4)cc3S(=O)(=O)O)c(S(=O)(=O)O)c2)nc(N(CCO)CCO)n1 | 0% (inactive)
74 | NNC(=O)NN=C(c1ccccc1)c1ccccc1 | -11% (inactive)
75 | CCOC(=O)C(Br)C(Br)c1cccc([N+](=O)[O-])c1 (stereo not given) | 98% (active)
76 | CCCCCCC(O)C(CO)CCCCC (stereo not given) | -2% (inactive)
77 | Oc1c(Br)c(Br)c(O)c(Br)c1Br | 10% (inactive)
78 | CC(=O)n1nc2c(c1CC(C)C)C(=O)C(Nc1ccccc1)=CC2=O | 1% (inactive)
79 | CC(C)(CCBr)[N+](=O)[O-] | -225% (inactive)
80 | Nc1ccccc1SCc1csc(-c2ccc(Cl)cc2)n1 | 2% (inactive)
